Marburg entry inh: inhibitors of Marburg virus binding or cell entry. Marburg virus pseudotyped entry inhibition, cell reporter. Potency, µM (titrated, usually from 37.8 µM), inactives show at the highest dose activity change, negative = inhibition, usual class: inhibitors. 1.8% of 300,000 active. AID 540276; calls by dose curve; tested in HEK293 cells; note: potency is the fitted concentration of half-maximal effect
HCV inhibitor: HCV inhibition | Potency, µM (series often up to 41.8 µM), for inactives: top-dose activity change, negative = inhibition, hits mostly inhibitors | Huh7.5.1 HCVcc-Cre infection, luciferase reporter, 44 h | AID 651820 | 3.4% of 340,000 active; active = well fitted inhibition curve with a large enough effect; inconclusive = small, poorly fitted or top-dose-only effect, or another doubt; inactive = no such curve, though single readings can be large or run the other way; note: potency is the fitted concentration of half-maximal effect
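Infectious HCVcc-Cre (~0.5 moi) was added to cells just after compound, with cells seeded 4 h earlier at 1,000 per well. Luciferase activity after 44 h culture reported infection; substrate was incubated 15 min at room temperature before reading.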
HCMV antiviral: inhibitors of human cytomegalovirus. HFF cells, HCMV-luciferase reporter, 72 h; active compounds read low. activity change, negative = inhibition, % at 57.5 µM. 4.5% of 410,000 active. AID 1259415; in the data active = activity change below about -60%; inconclusive = no clear call, values can overlap the other calls; inactive = above about -39%
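Two compound doses tested in HFFs infected with HCMV-luciferase, MOI 1 PFU/cell, 72 h at 37C. Lysate luminescence read with OneGlo; data normalized against buffer-only and 10uM Salinomycin inhibitor controls.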
LASV entry inh: blocks Lassa virus binding to or entry into cells; Lassa virus pseudotype entry inhibition, cell reporter; Potency, µM (titrated, usually from 37.9 µM), for the others: at the top dose activity change, negative = inhibition, actives largely listed as inhibitors; 1.2% of 300,000 active; AID 540256; calls by dose curve; tested in HEK293 cells; note: potency is the fitted concentration of half-maximal effect; nearly all actives have a fitted effect of over 50% in size
FMDV inh: foot and mouth disease virus antiviral activity. 1.2% of 410,000 active. FMDV antiviral cell-based qHTS. Potency, µM (series often up to 57.9 µM), without a hit: at the top dose activity change, negative = inhibition, hits mostly inhibitors. AID 1159524; calls by dose curve; tested in HEK293T cells; note: read-out not given here; potency is the fitted concentration of half-maximal effect; nearly all actives have a fitted effect of over 45% in size
* marks the source's active call; other numbers are inactive results; ? = inconclusive; . = no result shown; + = active, no number; ! = not confirmed by another sample; [ ] = remark or other dose. An excerpt weighted towards active compounds, which were near 7.9% of everything screened. % is set by controls: 0 for no effect and ±100 for the full control effect.

SMILES	Marburg entry inh	HCV inhibitor	HCMV antiviral	LASV entry inh	FMDV inh
O=C(c1ccco1)N1CCN(CC(O)COc2ccc3oc4ccccc4c3c2)CC1 (stereo not given)	-14%	13µM*	?	?	.
COc1cccc(NC(=O)COc2cc(O)c3c(c2)OC(C)(C)CC3=O)c1	.	-94%	44	.	-1%
Cc1cc(NC(=O)CSc2nnc(-c3ccco3)n2C)no1	.	31%	-60*	.	-13%
O=C1C(n2ccc3ccccc32)c2cccc(F)c2N1Cc1ccc(C(F)(F)F)cc1 (stereo not given)	.	.	15	.	.
CC(C)(C)c1ccc(C(=O)c2c[nH]c(C(=O)NCc3cccnc3)c2)cc1	?	-5%	-7	3%	0%
O=C(/C=C/c1cccc([N+](=O)[O-])c1)c1ccccc1	-27%[14.2 µM]	.	.	.	.
COc1cc2ncnc(NCc3cccc(Cl)c3)c2cc1OC	.	?	?	.	-11%
COc1ccc2c([N+](=O)[O-])c(C)[nH]c2c1	.	.	-15	.	.
CCOc1ccc(CCN2C(=S)N([C@@H](CC(C)C)CN3CCCC3CN3C(=S)NC[C@@H]3CC(C)C)C[C@@H]2Cc2ccc(O)cc2)cc1 (stereo not given in full)	.	0.56µM*	-40	.	-23%
C[C@H]1[C@@H](NS(=O)(=O)c2ccc([N+](=O)[O-])cc2[N+](=O)[O-])CC[C@@]23CCCN2C(=O)CCC[C@@H]13	.	.	12	.	.
CN(C[C@H](O)COc1ccc(OC[C@H](O)CN(C)C2CCCCC2)cc1)C1CCCCC1	10µM*	.	.	.	.
COc1cc([N+](=O)[O-])ccc1NC(=O)NCc1cccnc1	.	-17%	-23	.	-9%
CC(=N)c1c(O)c2ccccc2oc1=O	.	2%	2	.	42%
CS(=O)(=O)CCNCc1ccc(-c2ccc3ncnc(Nc4ccc(OCc5cccc(F)c5)c(C(F)(F)F)c4)c3c2)o1	.	.	.	20µM*	.
CC(=O)[C@H]1CC[C@H]2[C@@H]3CCC4=CC(=O)CC[C@]4(C)[C@H]3CC[C@]12C	?	13%	-10	?	?
CCC/C(O)=C1\C(=O)CC(C)(C)CC1=Nc1ccc(OC)cc1OC	2µM*	-11%	21	-24%	0%
C=C1C(=O)C23C(O)C1CCC2C12CCCC(C)(COC(C)=O)C1C(O)C3(O)OC2 (stereo not given)	?	3.5µM*	-2	11µM*	3.5µM*
O=C(CC1C(=O)NCCN1Cc1ccccc1C(F)(F)F)NC1CCC1 (stereo not given)	6%	?	?	12%	-20%
CN(C(=O)COc1ccccc1C(=O)NCCOc1ccccc1)c1ccccc1	?	8.9µM*	-93*	11µM*	8.9µM*
Nc1c(N(Cc2ccco2)C(=O)c2ccc(Cl)cc2)c(=O)[nH]c(=O)n1Cc1ccccc1	-7%	31%	-71*	-2%	-3%
O=C(NCCc1ccc(Cl)cc1)c1cc(-c2ccccc2)n[nH]1	.	.	-21	-11%[46.1 µM]	-7%
CCc1nnc(NC(=O)c2cc(=O)c3cc(C)ccc3o2)s1	?	.	25	15%[46.1 µM]	10%
NC(N)=Nc1ccc2[nH]c3c(c2c1)C[C@@]1(O)[C@H]2Cc4ccc(O)c5c4[C@@]1(CCN2CC1CC1)[C@H]3O5	26µM*	?	.	2.3µM*	?
Cc1ccc2nc(CN3CCN(C(=O)Nc4ccc(C)c(F)c4)CC3)oc2c1	.	.	18	-1%[46.1 µM]	-13%
Cc1cccc(Nc2nc(N)c([N+](=O)[O-])c(N3CC(C)CC(C)C3)n2)c1 (stereo not given)	?	6.3µM*	-63*	?	22µM*
SMILES	Marburg entry inh	HCV inhibitor	HCMV antiviral	LASV entry inh	FMDV inh
O=C(O)c1cc(O)c2c(c1)[C@H]([C@H]1c3cc(C(=O)O)cc(O)c3C(=O)c3c(O[C@@H]4O[C@H](CO)[C@@H](O)[C@H](O)[C@H]4O)cccc31)c1cccc(O[C@@H]3O[C@H](CO)[C@@H](O)[C@H](O)[C@H]3O)c1C2=O	.	.	.	.	-24%
CCOC(=O)C(/C(C)=N/NC(=O)C1CC1c1ccccc1)C(C)C (stereo not given)	25%	-1%	27	2.1µM*	?
CCOc1ccccc1N(CC(=O)Nc1ccccc1Br)S(=O)(=O)c1ccccc1	.	.	-63*	.	-20%
COc1ccc(Sc2ccc(/C=C3\C(=O)NN(c4ccccc4)C3=O)o2)cc1	?	-1%	-14	0%	40µM*
CCOC(=O)c1c(NC(=O)c2cccs2)sc(C(=O)N(C)C)c1C	10%[46.1 µM]	13µM*	-21	4%	25%
CSc1ccc(-c2nc3ccc(C)cn3c2Nc2ccccc2C)cc1	1%[46.1 µM]	.	-7	-6%[46.1 µM]	0%
CCc1nnc(NC(=O)c2ccc(-c3ccccc3F)o2)s1	15%[46.1 µM]	-12%	0	?	38%
COc1ccc([C@H]2Cc3cccc(O)c3C(=O)O2)cc1O	.	?	2	.	21%
Cc1ccccc1N=Nc1ccc(O)c2ncccc12	5.6µM*	?	-93*	?	0%
COC(=O)CC=C1c2ccc(F)cc2[C@@H](OC)[C@@H]1C	-11%[14.2 µM]	.	.	?	.
COC(=O)c1c(N)n(-c2ccc(OC)c(OC)c2)c2nc3ccccc3nc12	-27%[46.1 µM]	.	1	2%[46.1 µM]	-2%
O=C(C1CCN(S(=O)(=O)c2cccs2)CC1)N1CCCC(C(F)(F)F)C1 (stereo not given)	2%	18%	-98*	-2%	-19%
NC1(N)OC(CN2C(=O)C3=C(CCCC3)C2=O)CS1 (stereo not given)	-6%	.	.	.	.
CN1CCc2cccc3c2C1Cc1ccc(O)c(O)c1-3 (stereo not given)	16µM*!	18%	21	0%	-14%
O=C(COc1ccccc1F)Nc1ccc2nc(SCC(=O)N3CCOCC3)sc2c1	?	.	-68*	-21%[46.1 µM]	?
CCC(C(=O)Nc1cc(F)ccc1F)n1nc(C)c2c(C)n(-c3ccc(C)cc3)nc2c1=O (stereo not given)	.	8.9µM*	-95*	-7%[46.1 µM]	?
c1ccc(CSc2nnc(-c3cccnc3)o2)cc1	12%	14%	-40	18%	51%
S=C(Nc1ccc(Cl)cc1)c1nc2ccccc2[nH]1	?	11µM*	-36	?	-23%
CCn1nc([N+](=O)[O-])c(C(C#N)c2nc3cc(C(F)(F)F)ccc3s2)c(Cl)c1=O (stereo not given)	-19%	11µM*	?	10%	2µM*
Cc1ccc(C)c(N2CCN(C(=O)Nc3cn(CC(C)C)c(=O)c4ccccc34)CC2)c1	.	.	1	-12%[46.1 µM]	-1%
C=C(C)COc1ccc(-c2n[nH]c(C)c2-c2ccc(Br)cc2)c(O)c1	?	?	-77*	0.37µM*	.
CCc1cc(C(=O)N2CCc3c([nH]c4ccccc34)C2c2ccc(OC)cc2F)no1 (stereo not given)	0.89µM*	?	-64*	?	14%
CCOc1ccc(-c2nc(CSCC(=O)NCc3ccc(C)cc3)c(C)o2)cc1	.	.	-69*	3%[46.1 µM]	-5%
CCOC(=O)c1c(-c2ccccc2)oc2ccc(NS(=O)(=O)c3ccc(OC)cc3)cc12	?	.	-25	?	40%
